{"source": "PubChem BioAssay AID540276", "about": "(National Center for Advancing Translational Sciences (NCATS), 2011)", "note": "Out of some 300,000 compounds screened, about 5,400 (1.8%) were called active. Roughly 28% stayed inconclusive and do not appear here. Calls come from the whole dose curve; tested in HEK293 cells. What follows is part of a selection rich in actives, with near analogues and random picks from the rest. Where a call stands in place of a potency, no number is given. Potency is the fitted concentration of half-maximal effect.", "data": [{"assay": "qHTS for inhibitors of binding or entry into cells for Marburg Virus", "conditions": "Marburg virus pseudotyped entry inhibition, cell reporter; series mostly up to 37.8 µM", "values": [{"molecule": "Cc1nc2ccccc2c(C(=O)O)c1-c1ccccn1", "Potency": "inactive"}, {"molecule": "Cc1cc(C(F)(F)F)nc(SCC(=O)Nc2nccs2)n1", "Potency": "inactive"}, {"molecule": "COc1ccc(C(C(=O)NCC2CCCO2)N(C(=O)Cn2nnc3ccccc32)c2ccc(NC(C)=O)cc2)cc1OC", "note": "(stereo not drawn)", "Potency": "inactive"}, {"molecule": "CC(C)CN1CC(C)C(=O)N(c2ccccc2)C1=S", "note": "(stereo not drawn)", "Potency": "inactive"}, {"molecule": "OC(COCCC12CC3CC(CC(C3)C1)C2)CN1CCCCC1", "note": "(stereo not drawn)", "Potency": "2.91 µM (active)"}, {"molecule": "Cc1cccnc1CC(C)NC(=O)c1cc(COc2cncc(Cl)c2)on1", "note": "(stereo not drawn)", "Potency": "inactive"}, {"molecule": "O=C(CC1SC(N2CCCC2)=NC1=O)Nc1ccc(C(=O)NCCc2ccc(F)cc2)cc1", "note": "(stereo not drawn)", "Potency": "inactive"}, {"molecule": "CN(CC(=O)NCCc1ccc(S(N)(=O)=O)cc1)CC(=O)Nc1ccc(F)c(F)c1F", "Potency": "inactive"}, {"molecule": "OCCNc1nc2ccccc2n1-c1ncnc2sc3c(c12)CCC3", "Potency": "11.2 µM (active)"}, {"molecule": "CC(NCc1ccccc1OC1CCCC1)c1ccccc1", "note": "(stereo not drawn)", "Potency": "7.94 µM (active)"}, {"molecule": "O=C(COC(=O)COc1ccccc1F)Nc1cccc(S(=O)(=O)N2CCCCC2)c1", "Potency": "inactive"}, {"molecule": "COc1ccc(CC(=O)Nc2nc(-c3ccc(F)c(F)c3)cs2)cc1OC", "Potency": "10 µM (active)"}, {"molecule": "CC(C)=CCCC(C)=CCN1C(=O)[C@]2(OCCC=C[C@H]2C)c2ccccc21", "Potency": "inactive"}, {"molecule": "CCCCCCCCn1c2c(c(=N)c3c1CCC3)CCCC2", "Potency": "5.01 µM (active)"}, {"molecule": "O=C(COC(=O)c1ccc(O)cc1O)NC(=O)c1ccccc1", "Potency": "inactive"}, {"molecule": "CCc1ccccc1NC(=O)NCCN1CCCCC1", "Potency": "inactive"}, {"molecule": "CC(=O)Oc1ccccc1[C@@H]1OC(=O)c2ccccc2N1C(C)=O", "Potency": "inactive"}, {"molecule": "Cc1nc2cc3c(cc2s1)OCO3", "Potency": "inactive"}, {"molecule": "C=CCNC(=O)C1CC2c3ccccc3C1c1ccccc12", "note": "(stereo not drawn)", "Potency": "inactive"}, {"molecule": "Cc1cccc(-n2c(SCC(N)=O)nc3c(oc4ccccc43)c2=O)c1", "Potency": "inactive"}, {"molecule": "O=C(Cn1ccc2cc(S(=O)(=O)N3CCCC3)ccc21)NCc1ccccc1", "Potency": "inactive"}, {"molecule": "COc1ccc(-c2[nH]ncc2CN(C)Cc2cccnc2)c(F)c1", "Potency": "inactive"}, {"molecule": "COc1ccc(NC(=O)CN2C(=O)C(c3ccccc3)=NC23CCCCCC3)cc1OC", "Potency": "inactive"}, {"molecule": "CCOc1cc(N2CCOCC2)c(OCC)cc1NC(=O)COc1cccc(Cl)c1", "Potency": "inactive"}, {"molecule": "CCOc1ccc(NC(=O)CN(C)C(=O)COc2cccc(CC)c2)cc1OCC", "Potency": "inactive"}, {"molecule": "CC(=O)c1c(C)[nH]c(C(=O)COC(=O)c2cccs2)c1C", "Potency": "inactive"}, {"molecule": "CSCCC(NC(=O)c1ccccc1)C(=O)N1CCN(Cc2ccc(Cl)cc2)CC1", "note": "(stereo not drawn)", "Potency": "11.2 µM (active)"}, {"molecule": "CC1CCN(C(=O)COC(=O)CCC(=O)c2cccs2)CC1", "Potency": "inactive"}, {"molecule": "Cc1nc(N)nc(Cl)c1CCC1OCCO1", "Potency": "inactive"}, {"molecule": "Cc1cccc(N(Cc2ccccc2)C(=O)c2cc(S(=O)(=O)N3CCOCC3)ccc2F)c1", "Potency": "inactive"}, {"molecule": "COc1cccc(CNC(=O)c2ccc3c(Cl)c4c(nc3c2)CCCC4)c1", "Potency": "inactive"}, {"molecule": "Cc1cc(C)nc(N/N=C/c2ccncc2)n1", "Potency": "inactive"}, {"molecule": "COc1ccc(-c2nc3cc([N+](=O)[O-])ccc3o2)cc1OC", "Potency": "inactive"}, {"molecule": "Cc1ccc2nc3n(c(=O)c2c1)CCC3", "Potency": "inactive"}, {"molecule": "CN(CC(=O)NCCc1ccc(S(N)(=O)=O)cc1)CC(=O)Nc1ccc(Cl)cc1", "Potency": "inactive"}, {"molecule": "O=[N+]([O-])c1ccc(C=Nc2ccc(Cl)cc2Cl)s1", "Potency": "5.8 µM (active)"}, {"molecule": "Cc1cc(Br)ccc1NC(=O)CN(C)C(=O)CN1C(=O)NC2(CCCC2)C1=O", "Potency": "inactive"}, {"molecule": "Cc1nn(-c2ccc(F)cc2)c(Cl)c1/C=C(/CCC(=O)O)c1nc2ccccc2s1", "Potency": "inactive"}, {"molecule": "O=C(CN1CCCCCC1)N1c2ccccc2Sc2ccc(C(F)(F)F)cc21", "Potency": "18.3 µM (active)"}, {"molecule": "Cc1nc(-c2ccc(F)cc2)c(CC(=O)Nc2cc(S(=O)(=O)N3CCCCC3)ccc2C)s1", "Potency": "inactive"}, {"molecule": "COc1cccc([C@@H]2Oc3ccc(OC)cc3C(=O)[C@@H]2OC(=O)Nc2cc(OC)c(OC)c(OC)c2)c1", "Potency": "inactive"}, {"molecule": "O=C(NNC(=O)c1ccc(Cl)nc1)c1ccc(Br)cc1", "Potency": "inactive"}, {"molecule": "CC1CCCN(CCOCCOc2ccccc2-c2ccccc2)C1", "note": "(stereo not drawn)", "Potency": "11.2 µM (active)"}, {"molecule": "Cc1ccc(N2CC(C(=O)N3CCC4(CC3)CC(=O)c3ccccc3O4)CC2=O)cc1C", "note": "(stereo not drawn)", "Potency": "inactive"}, {"molecule": "COc1cc(C)ccc1OCC(=O)OCC(=O)c1ccc[nH]1", "Potency": "inactive"}, {"molecule": "Cc1cccc(-n2c(N)cc(=O)nc2SC(C)C(=O)NC2CCCCC2)c1", "note": "(stereo not drawn)", "Potency": "inactive"}, {"molecule": "CC(=O)Nc1cccc(NC(=O)c2c(-c3ccccc3)noc2C)c1", "Potency": "inactive"}, {"molecule": "CC(C)C1CCCCC1NC(=O)CN1C(=O)C2=C(CCCC2)C1=O", "note": "(stereo not drawn)", "Potency": "inactive"}, {"molecule": "CC(C)(C)C(=O)Cn1c(NCCO)nc2ccccc21", "Potency": "inactive"}, {"molecule": "CCOc1ccc2nc(N(CCN(C)C)C(=O)c3ccc4ccccc4c3)sc2c1", "Potency": "inactive"}, {"molecule": "Cc1ccc(CNC(=O)c2c(-c3ccccc3)noc2C)cc1", "Potency": "inactive"}, {"molecule": "COc1ccccc1C(=O)NCCC(=O)NC(C)CCc1ccccc1", "note": "(stereo not drawn)", "Potency": "inactive"}, {"molecule": "O=C(CSc1nc(C2CC2)nc2ccccc12)Nc1cccc(O)c1", "Potency": "inactive"}, {"molecule": "CC(C)C(=O)OCC(=O)Nc1ccc2c(c1)CCC2", "Potency": "inactive"}, {"molecule": "CC(C=Cc1ccccc1)=NNS(=O)(=O)c1ccc([N+](=O)[O-])cc1", "Potency": "inactive"}, {"molecule": "Cn1c(Cc2cccs2)nnc1SCC(=O)Nc1ccccc1", "Potency": "inactive"}, {"molecule": "COCCCNC(=O)[C@@H](C#N)c1nc2ccccc2nc1N1CCN(Cc2ccccc2)CC1", "Potency": "inactive"}, {"molecule": "Cc1ccc(OCc2nnc(SC3CCc4ccccc4C3=O)n2C)cc1", "note": "(stereo not drawn)", "Potency": "inactive"}, {"molecule": "c1ccc2cc3c(NCCN4CCOCC4)ccnc3cc2c1", "Potency": "3.66 µM (active)"}, {"molecule": "O=S(=O)(Nc1ccc2nc(N3CCOCC3)sc2c1)c1ccccc1", "Potency": "inactive"}, {"molecule": "O=C(COc1cccnc1[N+](=O)[O-])Nc1ccc(Cl)cc1F", "Potency": "inactive"}, {"molecule": "Cc1ccc(Nc2c3c(nc4ccccc24)CCC3)cc1", "Potency": "11.2 µM (active)"}, {"molecule": "O=C(N/N=C/c1ccc(O)c2ccccc12)c1cccnc1", "Potency": "inactive"}, {"molecule": "CCN(CCCNC(=O)CSc1cc(=O)n(C)c2cc(Cl)ccc12)c1cccc(C)c1", "Potency": "inactive"}, {"molecule": "COc1cc2c(cc1OC)/C(=C/C(=O)c1ccc(NC(C)=O)cc1)NCC2", "Potency": "inactive"}, {"molecule": "C#CCOc1ccc(/C=C2/C(=O)NN(c3ccccc3)C2=O)cc1OC", "Potency": "inactive"}, {"molecule": "Cc1ccc(Nc2nc(-c3ccc(O)cc3O)cs2)nc1", "Potency": "4.47 µM (active)"}, {"molecule": "Cc1ccc(C(=O)N/C(=C\\c2cn(C)c3ccccc23)C(=O)N2CCN(C)CC2)cc1", "Potency": "inactive"}, {"molecule": "Cc1cccc(C=CC(=O)c2ccc(Cl)cc2)c1", "Potency": "inactive"}, {"molecule": "COc1cccc(NC(=O)CN(C)C(=O)Cc2ccc(Cl)cc2Cl)c1", "Potency": "inactive"}, {"molecule": "CC(=O)Nc1ccc(S(=O)(=O)Nc2cc(C)cn(Cc3ccc(C)cc3)c2=O)cc1", "Potency": "inactive"}, {"molecule": "COc1ccc(CCNC(=O)CSc2nc3[nH]ncc3c(=O)n2-c2cccc(C(F)(F)F)c2)cc1OC", "Potency": "inactive"}, {"molecule": "CC(=O)c1ccc(S(=O)(=O)Nc2ccc(-c3ccc4nncn4n3)cc2)cc1", "Potency": "inactive"}, {"molecule": "CCCOc1ccccc1C1CC(=O)Nc2cc3c(cc21)OCO3", "note": "(stereo not drawn)", "Potency": "6.31 µM (active)"}, {"molecule": "C=CCn1c(C)cc(C2=NNC(=NCC)SC2)c1C", "Potency": "1.16 µM (active)"}, {"molecule": "Cc1nc(CN(C)C(=O)CC2C(=O)NCCN2Cc2ccc(F)cc2)cs1", "note": "(stereo not drawn)", "Potency": "inactive"}, {"molecule": "CCOC(=O)C1=C(CN2CCCCCC2)NC(=O)NC1c1cccc([N+](=O)[O-])c1", "note": "(stereo not drawn)", "Potency": "inactive"}, {"molecule": "CCOc1ccccc1-c1nc(CN2CCC(C(=O)N3CCOCC3)CC2)c(C)o1", "Potency": "inactive"}, {"molecule": "CC(C)(C)c1ccc(Cn2nnc3c(=O)[nH]c(C4CCCN(C(=O)c5ccco5)C4)nc32)cc1", "note": "(stereo not drawn)", "Potency": "10 µM (active)"}, {"molecule": "O=[N+]([O-])c1ccc(S(=O)(=O)Nc2cccc(-c3ccc(N4CCCC4)nn3)c2)cc1", "Potency": "inactive"}, {"molecule": "O=C(c1ccc(S(=O)(=O)N2CCCC2)cc1)N1CCN(c2ccccc2F)CC1", "Potency": "inactive"}, {"molecule": "Cc1cc(NC(=O)CCN2CCN(Cc3ccccc3)CC2)ccc1Br", "Potency": "inactive"}, {"molecule": "CCOc1ccc(NC(=O)c2cn(C3CCCCC3)c(=O)c3c2c2ccccc2n3C)cc1", "Potency": "inactive"}, {"molecule": "COc1ccc(CCNC(=O)CCc2ccccc2O)cc1OC", "Potency": "inactive"}, {"molecule": "Cc1ccc(OCC(=O)N/N=C/c2ccncc2)cc1", "Potency": "inactive"}, {"molecule": "CCCC(=O)Nc1ccc(C(=O)N/N=C/c2ccc[nH]2)cc1", "Potency": "7.08 µM (active)"}, {"molecule": "Cc1ccc(CN2CCNC(=O)C2CC(=O)NCc2csc(C(C)C)n2)cc1", "note": "(stereo not drawn)", "Potency": "inactive"}, {"molecule": "CC(C)CC1(C)NC(=O)N(CC(=O)Nc2ccc3c(c2)OCCO3)C1=O", "note": "(stereo not drawn)", "Potency": "inactive"}, {"molecule": "CCOc1ccc2ccccc2c1/C=N/NC(=O)c1c(C)cc(C)[nH]c1=O", "Potency": "inactive"}, {"molecule": "COC(=O)Nc1ccc(S(=O)(=O)Nc2cc(OC)nc(OC)n2)cc1", "Potency": "inactive"}, {"molecule": "CCOc1cc(N2CCOCC2)c(OCC)cc1NC(=O)COc1cccc2cccnc12", "Potency": "4.47 µM (active)"}, {"molecule": "CCOC(=O)CN(C)Cc1c[nH]c2ccccc12", "Potency": "inactive"}, {"molecule": "Cc1cc(-c2n[nH]c(=S)n2/N=C/C(Br)=C/c2ccccc2)n[nH]1", "Potency": "10 µM (active)"}, {"molecule": "O=C(Nc1c(Br)cc2c(c1Br)Cc1cc([N+](=O)[O-])ccc1-2)C(Cl)Cl", "Potency": "inactive"}, {"molecule": "CCCC(C(=O)OCCN(CC)CC)(c1ccccc1)c1ccccc1", "Potency": "10 µM (active)"}, {"molecule": "Cc1ccc2[nH]cc(CCCN3C(=O)c4ccccc4C3=O)c2c1", "Potency": "16.4 µM (active)"}, {"molecule": "CCOC(=O)N1CCN(C(=O)C2CCCN(c3ncnc4c3sc3cccc(F)c34)C2)CC1", "note": "(stereo not drawn)", "Potency": "inactive"}, {"molecule": "Cc1nnc(SCC(=O)NCc2ccccc2)s1", "Potency": "inactive"}, {"molecule": "O=C(/C=C/c1ccccc1)c1ccoc1", "Potency": "inactive"}, {"molecule": "CC(=O)c1cc2c(cc1NC(=O)CN1CCCCCC1)OCO2", "Potency": "inactive"}, {"molecule": "O=C(NCc1cccnc1)c1cn(-c2ccccc2)nc1-c1cccs1", "Potency": "inactive"}, {"molecule": "COCC(C)NCc1cc(Br)ccc1OC", "note": "(stereo not drawn)", "Potency": "inactive"}, {"molecule": "Cc1ccc(C)c(SCc2nc3sc(C(=O)O)c(C)c3c(=O)[nH]2)c1", "Potency": "inactive"}]}]}
